This is a sample that favours compounds with a hit; in the whole collection about 7.5% have one here.
FLuc modulator – counter-screen for miR-21 project: firefly luciferase inhibitors or activators. AID 588342. P08659. Potency, µM (top dose mostly 57.5 µM), for the others: at the top dose activity change, negative = inhibition, usual class: inhibitors. purified FLuc, Km substrates, luminescence inhibition. 360,000 compounds, 6.9% hits;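 also: plate controls were vehicle for no effect and reference inhibitor for full effect; nearly all actives have a fitted effect of over 55% in size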
Target sequence (P08659 whole entry, looked up): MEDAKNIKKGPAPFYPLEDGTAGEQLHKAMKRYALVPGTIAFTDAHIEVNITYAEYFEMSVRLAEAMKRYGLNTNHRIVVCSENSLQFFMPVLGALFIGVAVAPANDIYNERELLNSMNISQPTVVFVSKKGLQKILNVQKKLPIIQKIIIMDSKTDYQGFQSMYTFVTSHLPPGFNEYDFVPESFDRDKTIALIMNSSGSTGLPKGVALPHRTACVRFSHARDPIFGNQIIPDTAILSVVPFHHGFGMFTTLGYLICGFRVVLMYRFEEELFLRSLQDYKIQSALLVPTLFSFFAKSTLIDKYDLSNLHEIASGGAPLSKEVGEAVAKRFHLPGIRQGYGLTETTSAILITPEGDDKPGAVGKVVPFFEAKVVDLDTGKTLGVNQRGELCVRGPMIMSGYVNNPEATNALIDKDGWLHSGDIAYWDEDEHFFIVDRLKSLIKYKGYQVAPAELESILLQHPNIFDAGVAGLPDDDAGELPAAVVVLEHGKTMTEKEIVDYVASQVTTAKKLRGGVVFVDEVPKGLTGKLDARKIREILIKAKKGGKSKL
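Biochemical qHTS of compounds, final roughly 60 µM downward over six points, against 10 nM purified firefly luciferase using Km concentrations of substrates (10 uM D-luciferin, 10 uM ATP) in Tris acetate pH 7.5 buffer; luminescence output.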
SMN2 splice enh – SMN2 splice variant enhancement. HEK293 SMN2-luciferase splicing reporter, luminescence, 30-36 h. Potency, µM (highest dose often 46.1 µM), for the others: at the top dose activity change, positive = activation, actives largely listed as activators. AID 1458. 210,000 compounds, 2.8% hits; also: % of control where 0% means no effect; nearly all actives have a fitted effect of over 55% in size
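HEK293 cells carry an SMN2 minigene-luciferase reporter in which exon 7 inclusion puts luciferase in frame. Cells were seeded at 2000 cells/well, attached for 10-12 hours, then exposed to compounds for 30-36 hours at 37C before ONE-Glo luminescence.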
Rab9 prom act – activators of Rab9 promoter; Huh7 Rab9 promoter-luciferase reporter, luminescence, 24 h; Potency, µM (series often up to 9.22 µM), inactives show at the highest dose activation, negative = inhibition, most hits filed as activators; 320,000 compounds, 2.8% hits; AID 485297; also: % of control where 0% means no effect; nearly all actives have a fitted effect of over 60% in size
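Using Huh7 cells stably transfected with Rab9 promoter–luciferase, compounds were incubated 24 h at 37 °C, 5% CO2; luciferase luminescence was read 10 min after reagent addition.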
ELG1 genotoxic – induces genotoxicity in HEK293T cells with luciferase-tagged ELG1 | HEK293T ELG1-luciferase reporter, luminescence, 16 h | 330,000 compounds, 1.3% hits | Potency, µM (series often up to 46 µM), without a hit: top-dose activity change, positive = activation, most hits filed as activators | AID 504466; also: % of control where 0% means no effect; nearly all actives have a fitted effect of over 60% in size
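Reporter readout depends on ELG1 protein level, which increases with genetic stress. After 16 hr compound exposure at 37 °C, luciferase activity was quantified using ONE-Glo.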
NPC1 prom act – activators of NPC1 promoter; AID 485313; 320,000 compounds, 2.4% hits; Potency, µM (titrated, usually from 9.22 µM), for the others: at the top dose activation, most hits filed as activators; Huh7 NPC1 promoter luciferase reporter, 24 h; also: % of control where 0% means no effect; nearly all actives have a fitted effect of over 60% in size
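Quantitative HTS used a cell-based reporter: Huh7 cells stably bearing the NPC1 promoter upstream of luciferase were treated with compounds for 24 h, and promoter activation was read as luminescence.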
Starred values were filed as active, the others as inactive; ? = inconclusive; · = no result given; [ ] = dose if it differs, or a comment. Calls follow the shape of the dose curve; as a rule, active = well fitted curve in the direction sought with a large enough effect; inconclusive = small, poorly fitted or top-dose-only effect, or another doubt; inactive = no such curve, though single readings can be large; an effect the other way counts as inactive or inconclusive. Potency is read from the fitted curve at half-maximal effect.

SMILES	FLuc modulator	SMN2 splice enh	Rab9 prom act	ELG1 genotoxic	NPC1 prom act
Cc1nc2cc(-c3ccc(Cl)cc3)nn2c(NCCN(C)C)c1C	13µM*	·	24%	?	?
O=C(Nc1nc2nccc(-c3ccccc3)n2n1)c1ccccc1	?	·	2.5µM*	?	2.8µM*
O=C(NC(=O)c1ccc(Cl)cc1)OC1CCCCC1	?	22%	19%	17%	16%
CCn1cc(C(=O)Nc2cccc(C(=O)OC)c2)c(=O)c2ccc(C)nc21	-4%	7%	20%	-7%	14%
Cn1nnnc1SCc1ccccc1F	-1%	24%	-1%	-3%	-1%
COc1ccc2c(c1)CC/C2=N\OC(=O)c1ccccc1OC	3µM*	-1%	22%	?	-4%
COc1ccc(CC(=O)n2nc(-c3ccc(Cl)cc3)nc2NCc2ccco2)cc1	-2%	?	3.2µM*	14%	?
CCN(CC)c1ccc(C=Nc2cc(C)ccc2C)c(O)c1	1.7µM*	?	1%	7%	2%
Cc1cc2cc(CCNC(=O)c3cccs3)c(=O)[nH]c2cc1C	13µM*	13µM*	3.2µM*	?	2.8µM*
Cc1ccc(Nc2nc(CSc3nnc(-c4ccc(F)cc4)n3C)cs2)cc1	1.3µM*	10µM*	?	16%	?
COc1ccc(NC(=O)c2cc(F)c(F)cc2Cl)cc1Cl	13µM*	·	?	?	?
CCOC(=O)C1=C(C)NC(C)=C(C(=O)OCC)C1c1ccc([N+](=O)[O-])s1	-1%	·	-1%	0%	0%
CC(=O)Nc1sc(/C(C#N)=C/c2ccc(Cl)c(Cl)c2)nc1-c1ccc(C)cc1	0%	-32%	-2%	-4%	0%
Cc1cc(C(=O)COC(=O)CCC(=O)c2ccc3c(c2)OCCO3)c(C)n1Cc1ccco1	8.5µM*	8%	12%	?	9%
CCOC(=O)/C(=N/Nc1ccc(C)cc1)S(=O)(=O)c1ccc(Cl)cc1	17µM*	3%	?	?	?
COc1cccc(-c2cc(C(=O)N3CCc4ccccc4C3)[nH]n2)c1	11µM*	·	22%	?	26%
COC(=O)c1c(-c2cccnc2)csc1NC(=O)c1ccc2c(c1)OCO2	1.3µM*	·	1.6µM*	2.9µM*	2.5µM*
Cc1cc(C)cc(NC(=O)CCCn2c(=O)c3cccn3c3ccccc32)c1	0%	·	·	·	·
CCOC(=O)c1cc(C)n(-c2ccccc2)c1C	15µM*	·	25%	?	0%
COc1ccc2c(c1)Sc1ccccc1N2	?	-67%	1%	2%	3%
C#Cc1cccc(NC(=O)C2CCN(C(C)=O)CC2)c1	-1%	·	1%	3%	-2%
CCOC(=O)N1CCN(C(=O)c2ccc3oc(CCCc4ccccc4)nc3c2)CC1	6µM*	·	1.6µM*	?	1.6µM*
COc1ccc(-c2noc(CCC(=O)O)n2)cc1	-26%	-17%	-12%	0%	-5%
COCCNC(=O)c1noc2c1CCc1cc(OC)ccc1-2	?	7.9µM*	?	?	3.5µM*
CCOCCCNC(=O)CN1C(=O)COc2ccc(S(=O)(=O)N3CCCC3)cc21	-2%	-1%	1%	3%	-1%
SMILES	FLuc modulator	SMN2 splice enh	Rab9 prom act	ELG1 genotoxic	NPC1 prom act
O=C(NC(=S)NCc1ccco1)c1ccc(Br)cc1	-19%	·	12%	7%	7%
Cc1ccc(NC(=O)CN(C)CC(=O)NC2CCCc3ccccc32)cc1 (stereo not given)	0%	·	0%	-2%	-3%
CN1CCN(c2ccccc2NC(=O)c2cc3ccccc3o2)CC1	?	-11%	2%	5%	20%
O=C(COC(=O)c1ccc2ncsc2c1)Nc1cc(Cl)ccc1F	3%	·	6%	7%	-3%
O=C(CS(=O)(=O)c1ccc(F)cc1)Nc1nccs1	-1%	·	0%	1%	-6%
Cc1ccc(/C=N/NC(=O)c2nnn(-c3nonc3N)c2-c2cccs2)cc1	9.5µM*	·	1%	0%	-2%
Cc1cc(C)c[n+](CC(=O)c2ccccc2)c1	0%	·	-4%	0%	7%
O=C(O)/C=C/C(=O)Nc1ccc(OCc2ccccc2)cc1	?	·	-3%	8%	5%
O=C(NC(=S)Nc1ccc(Br)cn1)c1cccs1	3.8µM*	13µM*	?	?	?
O=C(COc1ccc(Cl)cc1)Nc1cccc(S(=O)(=O)NCc2ccco2)c1	17µM*	·	1%	-1%	-2%
CCOC(=O)c1sc(NC(=O)c2cccc(S(=O)(=O)N(CC)CC)c2)cc1C	?	-3%	2%	2%	14%
CCN(CC(=O)NCc1cccs1)C(=O)CCCOc1ccccc1	1%	·	-6%	2%	1%
CCCCN1CC(=O)N2[C@H]3c4ccccc4OC[C@@H]3[C@H](c3ccccc3)[C@]2(C)C1=O	5%	·	-7%	-3%	-2%
CCc1ccccc1OCC(=O)NC1CCCC1	-2%	27%	-3%	4%	-1%
Cc1ccc(Nc2ncnc3ccccc23)cc1	12µM*	·	1.8µM*	17%	?
CCOC(=O)c1c(C)[nH]c(C)c1C(=O)COC(=O)c1ccc(Cl)nc1	·	·	·	1%	·
Cc1ccc(NC(=O)C[n+]2ccccc2)cc1[N+](=O)[O-]	1%	13%	5%	1%	11%
Cc1ccn(-c2ccc(NC(=O)c3cccs3)cc2)n1	3µM*	·	0.63µM*	?	0.71µM*
COC(=O)c1sccc1N/N=C/c1cccc(Oc2ccccc2)c1	1.9µM*	?	2.2µM*	2.3µM*	3.2µM*
CC(=C/c1ccco1)/C=N/NC(=O)CSc1nnc(SCc2ccc(C)cc2)s1	2.7µM*	-12%	-4%	3%	0%
COc1ccc(/C=N/NC(=O)c2cccc(NC(=O)c3ccc(Cl)cc3)c2)c(OC)c1	2.7µM*	?	?	3%	24%
CN(C)c1ccc(N=Nc2ccccc2C(=O)OCC(=O)NC2CCCC2)cc1	2.7µM*	·	25%	2%	11%
CCCn1c(=O)c2ccccc2n2c(SCc3nc4ccccc4s3)nnc12	11µM*	?	?	?	3%
COc1ccccc1C(=O)COC(=O)c1cc(=O)[nH]c2ccccc12	-8%	·	-1%	?	-2%
COc1ccc(NC(=S)c2ccc(N(C)C)cc2)cc1	2.1µM*	11µM*	1.3µM*	?	4µM*

Assay outcomes: PubChem BioAssay, National Center for Advancing Translational Sciences (NCATS)
